Source: PubChem BioAssay AID651784 (National Center for Advancing Translational Sciences (NCATS), 2012)
Inconclusive results are not listed. Activity calls are given as the source filed them. The call rests on the fitted dose curve; in most records, active means well fitted inhibition curve with a large enough effect; inconclusive means small, poorly fitted or top-dose-only effect; inactive means no such curve, though single readings can be large or run the other way.

Assay: Acumen qHTS Assay for Inhibitors of the mTORC1 Signaling Pathway in MEF (Tsc2-/-, p53-/-) Cells: Hit Validation; further: nearly all actives have a fitted effect of over 65% in size
Conditions: Acumen imaging; activity change, negative = inhibition: at 37.3 µM (top of the series)
Excerpt: The mammalian target of rapamycin (mTOR) is an intracellular serine/threonine kinase Aberrant regulation of mTOR signaling plays a causative role in a number of human diseases, including cancer, benign tumors such as lymphangioleiomyomatosis (LAM) and Tuberous Sclerosis Complex (TSC), and metabolic diseases such as diabetes and obesity. This project aims to identify inhibitors of ribosomal protein S6 (rpS6) phosphorylation. The phosphorylation of rpS6 is a key event downstream of mTOR activation. The assay uses a phospho-specific antibody of phospho-rpS6 to detect inhibitors of mTOR activation. Mutations in the Tsc1 and Tsc2 genes are the underlying genetic lesions responsible for TSC, causing constitutive activation of the mTORC1 pathway and leading to profound effects on cell metabolism. Aberrant metabolism in cancer has recently received significant attention as a target to develop therapeutic agents in the treatment of cancer.1 As Tsc2-/- cells have lost the ability to respond to energy and growth factor deprivation, these cells are unable to properly down regulate cellular biosynthetic processes in response to metabolic stress, and are thus extremely sensitive to glucose deprivation-induced death.2 A central goal of this project is to explore the unique cell survival and metabolic properties of cells with Tsc1 or Tsc2 by screening for compounds that selectively target the Tsc2-/- MEFs by screening both Tsc2-/- and WT MEF cell lines. We hope to better understand these aspects of TSC physiology in order to exploit them for therapeutic benefit.
NIH Molecular Libraries Probe Production Centers Network [MLPCN]
NIH Chemical Genomics Center [NCGC]
Assay Submitter (PI): Blenis, John; Harvard University
For quantitative high throughput analysis of mTORC1 signaling, we developed a cell-based assay for immuno-fluorescence based detection of rpS6 phosphorylation on the Acumen Explorer that will be used a platform for the primary small molecule screen. Mouse embryonic fibroblasts (MEFs) are cultured in 1536-well plates using DMEM + 10% FBS. Twenty-four hrs after plating, test compounds (solubilized in DMSO) are delivered and incubated with the cells for 24 hrs at 37 degree Celsius. Following the incubation, media with compound is aspirated and the cells are fixed in 4% paraformaldehyde (PFA) containing PBS + 0.2% TX-100. Next, PFA is aspirated, cells are washed two times with PBS plus 0.2% TX-100 and the cells are blocked for 1 hr at room temperature (blocking buffer: LiCOR Blocking Buffer plus 0.2% TX-100). This is followed by aspiration and staining with Alexa-488 conjugated-phospho-rpS6 Ser235/236 antibody for 2 hours at room temperature (Cell Signaling Technology # 4803, 1:50 dilution in blocking buffer). Cells are washed two times with PBS plus 0.2% TX-100, and stained with 10 uM propidium iodide (PI) for 20-25 minutes for cell number measurement (1:500 dilution of Hoescht staining is also added for IN Cell imaging). The plates are scanned on the Acumen Explorer laser scanning instrument (TTP Labtech) using the 488nm laser for simultaneous excitation of the Alexa-488 and PI. […] Fluorescence emission from the PI stain is selected using a 575-640 nm band pass filter. The normalized phospho-S6 staining is calculated as the ratio of the integrated Alexa 488 intensity divided by the integrated PI intensity for the single concentration rapamycin control (7.5 nM) and DMSO columns. […] Inhibition of the pathway is defined based on the normalized phospho-S6 intensity in rapamycin treated cells. Active cells are defined as those with a normalized phospho-S6 staining above this threshold, and each treatment is reported as the % positive cells in the well, where thresholds are defined by selecting wells with the highest and lowest signal and differentiating between the % non-active and % active populations. In addition to the pathway specific phospho-S6 endpoint, the number of PI stained cells from the Acumen is recorded as a measure of cell viability. […]
Potency means the concentration at half of the fitted maximal effect.

Row | SMILES | activity change, negative = inhibition [%] | Potency
1 | CCCCOC(=O)c1ccc(NC(=O)c2sc3nc(C)cc(C)c3c2N)cc1 | -72 | –
2 | CCS(=O)(=O)c1ncc(Cl)c(C(=O)NCc2ccccc2)n1 | – | 6.56 µM (active)
3 | Cc1ccc2nc(-c3cccc(NC(=O)c4cccc5ccccc45)c3)oc2c1 | -72.4 | –
4 | COc1ccc(S(=O)(=O)Nc2ccc3oc4c(c3c2)CCCC4)cc1 | 1.17 | –
5 | O=C(CC(NCc1cccnc1)C(=O)O)Nc1ccc(O)cc1 (stereo not given) | 5.37 | –
6 | O=C(NCc1ccc(F)cc1)c1ccc2c(Cl)c3c(nc2c1)CCCC3 | 26.5 | –
7 | CN(c1ccccc1)S(=O)(=O)c1ccc(NC(=O)c2nc(S(C)(=O)=O)ncc2Cl)cc1 | – | 1.47 µM (active)
8 | Cc1ccc(NC(=O)CSc2nc(=O)cc(N)n2CCc2ccccc2)cc1 | -30 | –
9 | Cc1nn(C(C)C(=O)NC2CCC(C)CC2)c(=O)c2c1sc1ccccc12 (stereo not given) | -5.69 | –
10 | COc1ccc(CCN2CCC(CNC(=O)c3cnn(-c4cccc(Cl)c4)c3C3CCN(C(=O)OC(C)(C)C)CC3)CC2)cc1 | – | 6.56 µM (active)
11 | CC(C)(C)c1ccc(C2NC(=O)c3n[nH]c(-c4cccs4)c32)cc1 (stereo not given) | -6.84 | –
12 | Cc1nc2nncn2c(NCc2ccc(F)cc2)c1C | -42.2 | –
13 | CCCN(CCC)CCCNC(=O)C1CCN(c2nc3ccc(CC)cc3s2)CC1 | – | 11.7 µM (active)
14 | Cc1cccc(NC(=O)Cn2cc(C(=O)C3CCCCC3)c3ccccc32)c1C | – | 1.04 µM (active)
15 | N=c1n(CCN2CCCCC2)c2ccccc2n1CC(O)COc1ccc(Cl)cc1Cl (stereo not given) | – | 5.21 µM (active)
16 | CCOc1ccccc1NC(=O)c1cn(C2CCCC2)c(=O)c2c1c1ccccc1n2C | -10.9 | –
17 | CCOc1ccc(NC(=O)CN2C(=O)C(c3ccc(Cl)cc3)=NC2(C)C)cc1 | 17.5 | –
18 | CCC1CCc2nc3sc(C(=O)Nc4ccc(C)cc4)c(N)c3cc2C1 (stereo not given) | – | 8.26 µM (active)
19 | CCC(=O)C1=C(c2ccc(F)cc2)N(C(=O)CC)n2cnnc2S1 | -29.5 | –
20 | Cc1ccccc1NC(=O)c1sc2nc3c(cc2c1N)CCCC3 | -21.3 | –

Row | SMILES | activity change, negative = inhibition [%] | Potency
21 | O=C(Nc1ccccc1)N(Cc1cccc(Cl)c1)c1ccccn1 | 14.8 | –
22 | CC(=O)N1CCCc2cc(S(=O)(=O)N(Cc3ccccc3)C(C)C)ccc21 | -22.8 | –
23 | CCc1ccc(NC(=O)C2CCCN(S(=O)(=O)c3c(C)noc3/C=C/N(C)C)C2)cc1 (stereo not given) | -73.7 | –
24 | COc1cc(C(=O)NC(c2ccccc2Cl)c2cc(Cl)c3cccnc3c2O)cc(OC)c1OC (stereo not given) | – | 2.33 µM (active)
25 | Cc1nn(CC(=O)N2CCN(c3ccccc3F)CC2)c(=O)c2cccn12 | 2.89 | –
26 | COc1ccc(CC(=O)Nc2sc3c(c2C(=O)Nc2cccc(C)c2)CCCCC3)cc1 | – | 4.14 µM (active)
27 | CCc1nn(CC(=O)NCc2ccccc2)c(=O)c2cccn12 | 5.81 | –
28 | COc1ccc(-c2n[nH]c3c2C(c2ccc(O)cc2)N(c2ccc(Br)cc2)C3=O)cc1 (stereo not given) | 2.17 | –
29 | COc1ccc2nc(NC(=O)c3nc(S(=O)(=O)Cc4ccccc4F)ncc3Cl)sc2c1 | -106 | –
30 | O=C(CCS(=O)(=O)c1nc(-c2cccs2)cc(C(F)(F)F)n1)Nc1cccc(O)c1 | -112 | –
31 | CCCC1=Nc2cc(C(=O)NCc3ccccc3)ccc2Sc2ccccc21 | – | 4.14 µM (active)
32 | CCc1ccc(OCC(=O)Nc2ccc3oc(-c4ccc(OC)cc4)nc3c2)cc1 | 7.33 | –
33 | COc1cc(Cl)c(C)cc1NC(c1ccccc1)c1nnc(-c2ccccc2Cl)o1 (stereo not given) | -9.11 | –
34 | CCCCN(C)CCNC(=O)C1CCN(c2nc3ccc(CC)cc3s2)CC1 | -90.7 | –
35 | CCc1ccc(S(=O)(=O)N(C(=O)c2ccncc2)c2ccc3oc(C)c(C(=O)OC)c3c2)cc1 | – | 11.7 µM (active)
36 | Cc1noc(/C=C/N(C)C)c1S(=O)(=O)N1CCCC(C(=O)Nc2ccc(F)cc2F)C1 (stereo not given) | – | 1.85 µM (active)
37 | Cc1cccc(N2CCN(c3ncnc4c3nc3n4CCCCC3)CC2C)c1 (stereo not given) | – | 3.29 µM (active)
38 | CC(C)CCNc1nc(Nc2ccccc2)c2cnn(C)c2n1 | 17.1 | –
39 | COc1ccc2nc(NC(=O)c3nc(S(=O)(=O)Cc4ccccc4)ncc3Cl)sc2c1 | – | 5.85 µM (active)
40 | Cc1cccc(C)c1Nc1sc(C(=O)c2ccccc2)c(N)c1S(=O)(=O)c1ccccc1 | – | 2.61 µM (active)
